Screening results from PubChem BioAssay.
This is a sample that favours compounds with a hit; in the whole collection about 19% have one here.
TDP1 cell noCPT = qHTS for Inhibitors of human tyrosyl-DNA phosphodiesterase 1 (TDP1): qHTS in cells in absence of CPT; 420,000 compounds, 15% hits; Potency, µM (doses to about 46.2 µM), inactives show at the highest dose activity change, negative = growth inhibition, most hits filed as inhibitors; AID 686978, 2013; DT40 Tdp1-/- hTDP1 cells, no CPT, ATP luminescence, 48 h; also: potency is read from the fitted curve at half-maximal effect; nearly all actives have a fitted effect of over 55% in size
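Readout: luminescence from CellTiter-Glo after 30 min in the dark at RT. Cells: DT40 Tdp1-/- with stable hTDP1, 400/well. Exposure: compounds alone, ≥48 hr, 37 °C.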
DT40 TDP1 CPT = qHTS for Inhibitors of human tyrosyl-DNA phosphodiesterase 1 (TDP1): qHTS in cells in presence of CPT. chicken DT40 Tdp1-/-;hTDP1 cells + 20 nM CPT, ATP luminescence, 48 h. Potency, µM (doses to about 46.2 µM), inactives show at the highest dose activity change, negative = growth inhibition, hits mostly inhibitors. 420,000 compounds, 12% hits; also: potency is read from the fitted curve at half-maximal effect; nearly all actives have a fitted effect of over 55% in size
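Chicken DT40 Tdp1-/- cells stably complemented with human TDP1 were seeded at 400 cells/well in medium containing 20 nM camptothecin, exposed to pin-transferred compounds, and grown at 37 °C for at least 48 hr. Viability was read as ATP luminescence.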
IL-1B inflam inh = qHTS for Inhibitors of Inflammasome Signaling: IL-1-beta AlphaLISA Primary Screen | THP-1 LPS/ATP IL-1B secretion, AlphaLISA, 16 h; active compounds read low | activity change, % at 57.5 µM | 360,000 compounds, 4.7% hits | AID 743279, 2014; in the data active = activity change below about -50%; inconclusive = mostly about -30% to -49%
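THP-1 cells pretreated 1 hr with compounds (up to 57.5 uM final), then stimulated with LPS (250 ng/mL final) plus ATP (1.25 mM final); secreted IL-1B measured by AlphaLISA after 16 hr, decreased signal indicating inhibition.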
HT1080-NT tox = qHTS for induction of synthetic lethality in tumor cells producing 2HG: qHTS for the HT-1080-NT fibrosarcoma cell line; HT-1080-NT fibrosarcoma viability, CellTiter-Glo ATP luminescence, 48 h; Potency, µM (doses to about 46.1 µM), without a hit: top-dose activity, negative = less viability, hits mostly cytotoxic; 360,000 compounds, 1.6% hits;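 also: NT is the 2HG producing partner of a matched IDH1 knockdown line; potency is read from the fitted curve at half-maximal effect; 0% = DMSO-treated cells and -100% = media-only wells without cells; nearly all actives have a fitted effect of over 55% in size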
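Compounds were tested in concentration-response format on HT-1080-NT cells for 48 hours at 37 degrees C. Cell viability came from CellTiter-Glo luminescence; curves were classified by r2, response magnitude and activity.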
HT1080 IDH1KD tx = qHTS for induction of synthetic lethality in tumor cells producing 2HG: qHTS for the HT-1080-IDH1KD cell line | HT-1080 IDH1 knockdown viability, ATP luminescence, 48 h | Potency, µM (highest dose often 46.1 µM), inactives show top-dose activity, negative = toxicity, hits mostly cytotoxic | 360,000 compounds, 2% hits | AID 686971, 2013;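 also: potency is read from the fitted curve at half-maximal effect; 0% = DMSO wells and -100% = cell-free medium wells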
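Using the IDH1-knockdown HT-1080 line run in the same batch and compound series as the NT line, viability after 48 h at 37 °C was determined by CellTiter-Glo luminescence and expressed as % activity.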
An asterisk follows results filed as active; i = inactive; ? = inconclusive; nt = no result shown; [ ] = another dose, or the depositor's remark. Unless noted, calls follow the shape of the dose curve; as a rule, active = well fitted curve in the direction sought with a large enough effect; inconclusive = small, poorly fitted or top-dose-only effect, or another doubt; inactive = no such curve, though single readings can be large; an effect the other way counts as inactive or inconclusive. Unless noted, % is scaled to controls: 0 for no effect and ±100 for the full control effect.

SMILES | TDP1 cell noCPT | DT40 TDP1 CPT | IL-1B inflam inh | HT1080-NT tox | HT1080 IDH1KD tx
Cc1cc2cc(C(c3nnnn3Cc3ccccc3)N3CCc4ccccc43)c(=O)[nH]c2cc1C (stereo not drawn) | ? | ? | 8 | -29% | -29%
COc1ccc(S(=O)(=O)NCc2ccccn2)cc1NC(=O)c1ccccc1 | 4.1µM* | 4.6µM* | 33 | 8.2µM* | 13µM*
CCc1ccc(NC(=O)CSc2nc(-c3ccc(C)cc3)nc3c2Cc2c(CO)cnc(C)c2O3)cc1 | -8% | 4% | nt | nt | nt
CC(=O)c1c(C)[nH]c(C(=O)OC(C)C(=O)NC2CCCCC2)c1C (stereo not drawn) | ? | -20% | 9 | -7% | -2%
O=C(c1n[nH]c2ccccc12)N1CCN(S(=O)(=O)c2ccc(Cl)cc2)CC1 | 18µM* | ? | -16 | 9% | 6%
COc1cccc(Nc2nc(C(N)C3CCCCC3)cs2)n1 (stereo not drawn) | 23µM* | ? | 0 | ? | 16µM*
COc1ccc(C(CNC(=O)c2cccc(S(=O)(=O)N3CCCCC3)c2)N2CCCC2)cc1 (stereo not drawn) | -9% | -26% | ? | -2% | -1%
Cc1cccc(-n2nc(C(=O)c3ccco3)cc(-c3nc4ccccc4[nH]3)c2=N)c1 | 8.2µM* | 16µM* | -12 | 0% | -7%
C=CCn1c(SCc2ccc(F)cc2)nc2c1c(=O)[nH]c(=O)n2C | ? | ? | 17 | -7% | -1%
COc1ccc(C(C(=O)Nc2c(C)cccc2C)n2c(=O)c(-c3ccco3)nc3ccccc32)cc1 (stereo not drawn) | ? | ? | -3 | -17% | -8%
CCCn1c(C2CCCN2c2nc(-c3cccc(Br)c3)cs2)nc2ccccc21 (stereo not drawn) | ? | ? | -17 | -26% | -19%
COc1ccc(NC(=O)Nc2ccc(F)cc2F)c(C)c1 | ? | ? | -26 | 4% | 8%
CCC(C)C(=O)Nc1nc(-c2ccc3c(c2)NC(=O)CO3)cs1 (stereo not drawn) | 18µM* | ? | -15 | -10% | -8%
COc1ccc(-c2nc3ccccn3c2Nc2ccccc2C)cc1 | ? | 11µM* | nt | -26% | -21%
CC(C)c1ccc(S(=O)(=O)c2nnn3c2nc(N2CCCCC2)c2ccccc23)cc1 | ? | -26% | -4 | 1% | 8%
O=C1CN(C(=O)c2ccc(S(=O)(=O)N3CCCCC3)cc2)C(c2ccc(F)cc2)c2cc(Br)ccc2N1 (stereo not drawn) | 21µM* | 26µM* | nt | nt | nt
Cc1cc(NC(=O)CSc2ccc(-c3ccc(F)cc3)nn2)no1 | -11% | -2% | 64 | -2% | 1%
O=C(CCl)N=c1sccn1Cc1cccc2ccccc12 | 2.6µM* | 4.6µM* | -102* | ? | 18µM*
CCC(=O)Nc1nc(CC(=O)Nc2ccccc2)cs1 | -22% | -13% | 16 | 1% | -2%
CCC[C@@H]1C=C(C(=O)OCC)[C@H](c2ccccc2)N1S(=O)(=O)c1ccc(C)cc1 | 5.2µM* | 5.2µM* | 4 | -10% | -23%
COc1cc(/C=N/NC(=O)c2cccc(NC(=O)c3ccccc3)c2)ccc1O | ? | -11% | ? | -6% | 0%
CC[C@H](CC[C@@H](C)C1CC[C@H]2[C@@H]3CC=C4C[C@@H](O)CC[C@]4(C)[C@H]3CC[C@]12C)C(C)C (stereo partly drawn) | -5% | 5% | nt | nt | nt
COc1cccc(NC(=O)c2oc3ccccc3c2NC(=O)c2cc3ccccc3o2)c1 | 18µM* | 13µM* | nt | nt | nt
CCc1ccc(Nc2nc3ccccc3nc2NS(=O)(=O)c2ccccc2)cc1 | 21µM* | 16µM* | nt | nt | nt
CC(=O)c1c(C)n(C)c2ccc(OC(=O)c3ccc([N+](=O)[O-])cc3)cc12 | 14% | -21% | 0 | 3% | 9%
SMILES | TDP1 cell noCPT | DT40 TDP1 CPT | IL-1B inflam inh | HT1080-NT tox | HT1080 IDH1KD tx
COc1ccc(C(=O)N2CCN(c3ccccc3)CC2)cc1S(=O)(=O)N1CCCC1 | -25% | -27% | i | 1% | 19%
Cc1ccc(C)c(N2CCN(C(=O)c3cc4ccccn4n3)CC2)c1 | 23µM* | ? | 18 | -4% | 0%
Cc1ccnc(Nc2nc(-c3ccccc3)cs2)c1 | ? | ? | -6 | -19% | ?
CC(C)S(=O)(=O)c1csc(NC(=O)Nc2ccc(Cl)cc2)c1 | 12µM* | 7.3µM* | ? | -19% | -16%
C=C(C)c1cccc(C(C)(C)NC(=O)N2CCC(C)CC2)c1 | ? | 18µM* | ? | -1% | 6%
COc1ccc(C(=O)OCc2cc(=O)n3c(C)csc3n2)cc1F | ? | ? | 25 | 12% | 8%
O=C(C[C@@H]1C/C=C\C[C@@H](Cc2ccc(F)cc2)C(=O)OC[C@@H](Cc2ccccc2)NC1=O)N[C@H](CO)Cc1ccccc1 | -23% | ? | 76 | 1% | 5%
O=[N+]([O-])c1cc(C(F)(F)F)ccc1Sc1ccc2ccccc2n1 | -24% | -31% | -21 | -3% | 4%
COc1ccc(CN2CCN(Cc3ccc4cc(F)ccc4n3)CC2CCO)c(C)c1C (stereo not drawn) | ? | 16µM* | ? | ? | 18µM*
CC(C)c1ccc(OCC(=O)Nc2ccc(S(=O)(=O)Nc3ncccn3)cc2)cc1 | -2% | 6% | nt | nt | nt
COc1ccc2oc(C(=O)OC(C)C(=O)N3C(C)CCCC3C)c(C)c2c1 (stereo not drawn) | 21µM* | ? | 7 | 0% | -16%
CCc1ccc(/C=c2\s/c(=C\C(=O)C(C)(C)C)[nH]c2=O)cc1 | 23µM* | ? | 0 | ? | ?
O=C(O)c1ccc(-n2nncc2-c2ccccc2)cc1 | -13% | -17% | 2 | 10% | 9%
Cc1cc(C)c2nc3nc(C)c(C)cc3c(N)c2c1 | 6.5µM* | 8.2µM* | -89* | ? | 13µM*
CC(C)(C)C(=O)Nc1c(C(=O)N2CCN(c3ccc(F)cc3)CC2)oc2ccccc12 | 15µM* | 18µM* | nt | nt | nt
COCCSc1ncnc2c1oc1nc3c(cc12)COC(C)(C)C3 | ? | -28% | -2 | -10% | ?
